# Assay results from PubChem BioAssay AID485272 (The Scripps Research Institute Molecular Screening Center, 2010).
# About 1,300 (0.39%) of roughly 330,000 compounds were called active.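 How the source made its calls: active means percent inhibition above a cutoff equal to the mean of all tested compounds plus 3 SD (cut at about 15% in these data); inactive means the rest.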 Many of the other results were omitted from the sample, so actives are more common in it than they were.
# Biological target: Protein-arginine deiminase type-4 (Homo sapiens) (UniProt Q9UM07)
# Experiment: protein arginine deiminase 4 enzyme blockade – biochemical, fluorescence polarization, 1536-well format, primary screen (AID 485272);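 further: 0% = PAD4 with RCA probe and DMSO and 100% = probe without PAD4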
# Conditions: recombinant PAD4, RCA probe fluorescence polarization; at 6.36 µM; stronger effect = higher value
# Sequence of Protein-arginine deiminase type-4 (Homo sapiens) (Q9UM07 whole entry, looked up): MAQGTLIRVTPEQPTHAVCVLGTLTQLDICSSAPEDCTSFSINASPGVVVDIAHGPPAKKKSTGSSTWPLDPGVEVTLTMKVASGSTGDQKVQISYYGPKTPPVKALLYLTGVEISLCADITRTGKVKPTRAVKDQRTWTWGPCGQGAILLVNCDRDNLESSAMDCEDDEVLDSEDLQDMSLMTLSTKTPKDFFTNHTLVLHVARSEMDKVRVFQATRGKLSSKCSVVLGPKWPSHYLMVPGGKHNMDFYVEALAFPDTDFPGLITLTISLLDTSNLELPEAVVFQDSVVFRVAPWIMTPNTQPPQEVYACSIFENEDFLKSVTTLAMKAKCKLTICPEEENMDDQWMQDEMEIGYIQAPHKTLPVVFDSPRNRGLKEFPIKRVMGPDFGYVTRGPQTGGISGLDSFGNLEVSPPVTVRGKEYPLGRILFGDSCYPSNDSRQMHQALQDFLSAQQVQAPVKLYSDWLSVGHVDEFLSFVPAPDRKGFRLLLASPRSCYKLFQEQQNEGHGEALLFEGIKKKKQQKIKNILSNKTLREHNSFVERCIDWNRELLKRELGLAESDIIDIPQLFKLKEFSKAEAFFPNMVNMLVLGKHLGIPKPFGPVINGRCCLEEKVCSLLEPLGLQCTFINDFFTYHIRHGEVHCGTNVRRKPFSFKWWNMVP
row,Structure (SMILES),inhibition
1,Cc1nn(Cc2ccccc2)c(C)c1CNC(=O)c1ccc(F)c(S(=O)(=O)N2CCOCC2)c1,27.9% (active)
2,Cn1cccc1/C=C1\SC(=S)N(NC(=O)c2ccc(Cl)cc2)C1=O,-18.5% (inactive)
3,CC(C)C(=O)N1CC(=O)Nc2ccc(F)cc2C1c1ccc(F)cc1 (configuration not stated),4.93% (inactive)
4,COC(=O)c1noc(C)c1-c1ccnn1C(=O)c1ccc(Cl)cc1,-7.73% (inactive)
5,COc1ccc([C@H]2CC(=O)C=C(c3ccc(CO)cc3)C2)cc1,1.09% (inactive)
6,CCCCCN(C(=O)CCC(=O)OCC(=O)NC1CCC(C)CC1)c1c(N)n(CCCC)c(=O)[nH]c1=O (configuration not stated),-1.97% (inactive)
7,CN(C(=O)CN1C(=O)S/C(=C\c2ccccc2F)C1=O)C1CCS(=O)(=O)C1 (configuration not stated),3.56% (inactive)
8,COc1cc(/C=C2/C(=O)NN(c3cccc(Cl)c3)C2=O)cc(Br)c1O,-6.98% (inactive)
9,O=C(CSc1nc2ccccc2c(=O)n1-c1ccc(F)cc1)NC1CC1,1.54% (inactive)
10,Oc1ccc(N=Cc2sc3ccccc3c2Cl)cc1,19.9% (active)
11,COc1ccccc1C(=O)N/C(=C/c1ccc2c(c1)OCO2)C(=O)Nc1cccc(C(=O)O)c1,4.24% (inactive)
12,Cc1cc2c(cc1C)N(C(=O)CN1C(=O)c3ccccc3C1=O)C(C)(C)c1ssc(=S)c1-2,44.1% (active)
13,CN1C(=O)c2cccc3c(N)ccc(c23)C1=O,24% (active)
14,O=C(NCCc1ccc(F)cc1)c1n[nH]c2ccccc12,-0.12% (inactive)
15,O=C(CSc1nc2ccccc2c(=O)n1Cc1ccc(F)cc1)NCC1CCCO1 (configuration not stated),-1.2% (inactive)
16,COc1cccc(N2CC(NS(=O)(=O)c3cccs3)CC2=O)c1 (configuration not stated),-3.8% (inactive)
17,COc1cc(SC#N)ccc1N=Cc1c(C)[nH]n(-c2ccc(C)cc2)c1=O,27.3% (active)
18,COc1ccc(N(CC(=O)NC2CCCCCCC2)S(=O)(=O)c2c(C)nn(C)c2C)cc1,-21.2% (inactive)
19,COCCCNC(=S)N1CCCC(c2nc3cc(C)c(C)cc3[nH]2)C1 (configuration not stated),-0.08% (inactive)
20,CCCC1=Nc2cc(C(=O)NCc3ccco3)ccc2Sc2ccccc21,-2.78% (inactive)
21,COc1ccc(C(=O)Nc2nc(-c3ccc(S(=O)(=O)N4CCOCC4)cc3)cs2)cc1,17.5% (active)
22,Cc1ccc(S(=O)(=O)NC(=O)COc2ccccc2C)cc1,-0.01% (inactive)
23,COC(=O)c1ccc(CN2CCCC(C(=O)Nc3cccc(-n4cnnn4)c3)C2)cc1 (configuration not stated),-3.14% (inactive)

row,Structure (SMILES),inhibition
1,COc1ccccc1CNC(=O)C1CCN(S(C)(=O)=O)CC1,3.16% (inactive)
2,COc1cc(OC)c(C(=O)Nc2ccc(N(C)C)cc2)cc1OC,-1.49% (inactive)
3,COC(=O)CCCC1=CC2=CC(=O)C(C)(OC(=O)c3cccs3)C(=O)C2=CN1c1cccc(C#N)c1 (configuration not stated),4.64% (inactive)
4,CC(C)C(C)(C#N)NC(=O)CSc1nncn1-c1ccccc1 (configuration not stated),-0.3% (inactive)
5,COc1ccc(OCc2ccc(-c3nc4ccccc4c(=O)n3N)o2)cc1,1.08% (inactive)
6,CCOC(=O)N1CCC(NC(=O)COc2cc(=O)n(C)c3ccccc23)CC1,3.7% (inactive)
7,COCCOC(=O)c1sc(=S)n(CCOC)c1N,40.9% (active)
8,CCOC(=O)c1ccc(NNC(C)=O)c([N+](=O)[O-])c1,-2.2% (inactive)
9,COc1ccc(C(=O)Nc2ccc(C(=O)NCC3CCCO3)cc2)c(OC)c1OC (configuration not stated),2.07% (inactive)
10,CC(C)(C)NC(=O)NC(=O)COC(=O)CCC1CCCCC1,41.1% (active)
11,CCCCNC(=O)Nc1c(C)cc(SC#N)cc1C,39.1% (active)
12,CCOC(=O)CSc1nncc2ccc(OC)c(OC)c12,-1.97% (inactive)
13,CCCCCNC(=O)Cc1ccc(OC)cc1,1.91% (inactive)
14,Cc1nc2ccc(NC(=O)C(F)(F)F)cc2o1,27.5% (active)
15,O=C(COc1cccnc1[N+](=O)[O-])Nc1ccc(Cl)cc1F,-3.69% (inactive)
16,Cc1cccc(CN2CCN(Cc3cnn(-c4ccccc4F)c3)CC2CCO)n1 (configuration not stated),8.78% (inactive)
17,O=C(NCc1ccccn1)c1ccc2nc(-c3ccco3)c(-c3ccco3)nc2c1,7.09% (inactive)
18,Cc1ccc2c(c1)N(C(=O)CCC(=O)NCc1cccnc1)CCO2,-2.36% (inactive)
19,Cc1ccc(C(NC(=O)N2CCCC2)C(Cl)(Cl)Cl)cc1F (configuration not stated),0.88% (inactive)
20,Cc1c2cnn(CC(=O)NCc3ccccn3)c(=O)c2c(C)n1Cc1ccc(Cl)cc1,1.37% (inactive)
21,COCCNC(=O)Nc1ccc2nc(-c3ccco3)c(-c3ccco3)nc2c1,22% (active)
22,CC(=O)Oc1cccc(N2C(=O)CC(Nc3ccc(N4CCOCC4)cc3)C2=O)c1 (configuration not stated),37.4% (active)
23,Cc1nn(CC2CC2)c(=O)n1N(C)c1ncc(C(F)(F)F)cc1Cl,0.5% (inactive)

row,Structure (SMILES),inhibition
1,Nc1cc(N)nc(SCc2cccc(F)c2)n1,-6.07% (inactive)
2,CCCCNC(=O)CCNC(=O)c1ccc(C(C)(C)C)cc1,2.29% (inactive)
3,CC(C)Cc1nc(Nc2ccc(S(=O)(=O)N3CCCC3)cc2)c2nnn(Cc3ccccc3)c2n1,-3.06% (inactive)
4,Cc1ccc(-c2cc(C(=O)NCc3cn(C)nc3C)c3cc(Br)ccc3n2)cc1,2.48% (inactive)
5,Clc1ccc(CSc2nnc3c(n2)[nH]c2ccccc23)cc1,-2.24% (inactive)
6,CCCCC[C@@H]1C=C(C(=O)O)[C@H](c2ccc(C#N)cc2)N1S(=O)(=O)c1ccc(C)cc1,0.94% (inactive)
7,CCOc1ccc(S(=O)(=O)N2CCN=C2Cc2ccccc2)cc1C,0.37% (inactive)
8,COC(=O)c1ccc(C)c(NC(=O)Cn2c(C)csc2=O)c1,2.97% (inactive)
9,COc1ccc(CCNS(=O)(=O)c2cc3c(cc2C)NC(=O)CO3)cc1OC,-1.01% (inactive)
10,O=C(NCCCO)c1cc2c([nH]c3ccccc32)c(-c2ccc(F)cc2)n1,35.7% (active)
11,Cc1cc(C)n(-c2nnc(C)n2NC(=O)c2cccc(Cl)c2)n1,-3.56% (inactive)
12,Oc1ccc2ccccc2c1N=Nc1nccs1,2.91% (inactive)
13,COC(=O)c1cc2c(N)c(C(=O)c3ccc(Cl)cc3)sc2nc1C(OC)OC,0.06% (inactive)
14,CC(NCCO)C(=O)C12CC3CC(CC(C3)C1)C2 (configuration not stated),-1.18% (inactive)
15,O=C(NCC1CCCO1)c1cc2c([nH]c3ccccc32)c(-c2ccc(F)cc2)n1 (configuration not stated),66.5% (active)
16,COCCN1C=C2C(=O)C(C)(OC(=O)C3CCCC3)C(=O)C=C2C=C1c1ccsc1 (configuration not stated),17.8% (active)
17,COc1ccccc1OCCC(=O)OCC(=O)NC(=O)NC(C)(C)C,6.96% (inactive)
18,CCOc1ccc(NS(=O)(=O)c2ccc(Cl)c(C(=O)N(C)Cc3cccnc3)c2)cc1,6.71% (inactive)
19,CC(C)(C)NC(=O)/C(=C/c1cccnc1)NC(=O)c1ccco1,0.75% (inactive)
20,Cc1nn(-c2ccccc2)c2c1C(c1ccc(F)cc1)C(C#N)=C(N)O2 (configuration not stated),-1.5% (inactive)
21,O=C(NC1CCCCC1)c1ccc(-c2ccc(Cl)cc2)o1,0.31% (inactive)
22,c1ccc2c(C[n+]3csc4ccccc43)cccc2c1,58.5% (active)
23,Cc1c(C2=CCN(S(=O)(=O)c3ccc(Cl)cc3)CC2)c2ccccc2n1C,-48.2% (inactive)

row,Structure (SMILES),inhibition
1,CC(=O)c1cccc(-n2nnnc2SCC(=O)NNC(=O)C2CCCCC2)c1,0.09% (inactive)
2,COc1ccc(CCNC(=S)NC(=O)/C=C/c2ccc(C)cc2)cc1OC,0.57% (inactive)
3,O=C(CNC1CCCCC1)NCC1(c2ccccc2)CCCC1,-2.33% (inactive)
4,Cc1ccc2c(c1)-c1c(ssc1=S)C(C)(C)N2C(=O)CN1C(=O)c2ccccc2C1=O,0.29% (inactive)
5,COc1ccc(CCn2ccc(O)c(Cc3ccc(Cl)cc3Cl)c2=O)cc1OC,2.71% (inactive)
6,CC(=O)Oc1ccc(N(C(C)=O)S(=O)(=O)c2ccc3ccccc3c2)cc1Br,-0.04% (inactive)
7,Cc1ccc(C2CC(c3cccc(NS(C)(=O)=O)c3)=NN2S(C)(=O)=O)cc1 (configuration not stated),-2.1% (inactive)
8,CCC(CO)Oc1cc(NC(=O)c2ccc(Cl)cc2)c2ncn(C(C)C)c2c1 (configuration not stated),-2.59% (inactive)
9,CC(C)CNC(=O)CC(NCC(C)C)C(=O)O (configuration not stated),-2.65% (inactive)
10,CCCN1CC=C2C(C#N)=C(N)C(C#N)(C#N)C(c3cc(OC)ccc3OC)C2C1 (configuration not stated),-2.45% (inactive)
11,CSc1ccc(/C=C2\NC(=O)NC2=O)cc1,-0.37% (inactive)
12,O=C(Nc1ccc([N+](=O)[O-])cc1)C1(c2ccccc2)CCOCC1,-2.28% (inactive)
13,O=C1CN(C(=O)CN2C(=O)NC3(CCCCC3)C2=O)c2ccccc2N1,1.47% (inactive)
14,CCCCNC(=O)C1(c2ccc(OC)cc2)CCOCC1,26.1% (active)
15,Nc1ccc(Nc2ccccc2)cc1,20.8% (active)
16,O=C1c2oc3ccc(Br)cc3c(=O)c2C(c2cccc(F)c2)N1CCO (configuration not stated),-4.97% (inactive)
17,Cc1cc(Nc2ccccc2)n(C(=O)c2ccc(N)cc2)n1,-3.04% (inactive)
18,COc1ccc(-c2cc(C(=O)NCCCN3CCOCC3)no2)cc1,-1.77% (inactive)
19,Oc1ccc(N=Cc2c(O)ccc3ccccc23)cc1,69.9% (active)
20,Cc1ccc(C(=O)CSc2nc3ccccc3c(=O)n2N)o1,28.9% (active)
21,CC(C)C(=O)NC(=S)Nc1ccccc1F,5.01% (inactive)
22,CCCc1cc(=O)[nH]c(SCC(=O)Nc2ccc(S(=O)(=O)N3CCCC3)cc2)n1,5.78% (inactive)
23,COc1cccc(NC(=O)NCCN2CCCCC2)c1,-0.52% (inactive)
